This is an account of results in PubChem BioAssay.

Active and inactive are the calls of the source.

Test [1] is described as follows: small molecules captured by biotinylated probe aFSTL3 – biochemical, small-molecule microarray, fluorescence 635/667, stem cell growth factor project, primary screen (AID 1064).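 Note: measures binding of the biotinylated anti-FSTL3 antibody to printed compounds.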 Conditions: higher = more signal.
Test [2] can be described thus: binders from COS7 lysate, DM2A8 probe, primary screen, torsin A project, cell lysate, small-molecule microarray, fluorescence 635/667 (AID 1065). Conditions: higher = more signal, COS7 lysate expressing mutant human TOR1A.
Test [3] is described as follows: small molecules captured by biotinylated probe aFGF2 – biochemical, small-molecule microarray, fluorescence 635/667, stem cell growth factor project, primary screen (AID 1067).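 Note: measures binding of biotinylated aFGF2 protein to printed compounds on slides; z-score merges feature fluorescence and signal-to-noise across triplicate slides.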 To be noted: higher = more signal.
A short description of test [4]: small molecules captured by biotinylated probe aFGF10 – biochemical, small-molecule microarray, fluorescence 635/667, stem cell growth factor project, primary screen (AID 1071).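 Note: score merges 667 nm spot intensity and signal to noise from triplicate slides.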 Conditions: higher = more signal.
The target in test [5] is Neurogenic locus notch homolog protein 2 (Homo sapiens) (UniProt Q04721). Description: small molecules binding Notch2 protein – biochemical, small-molecule microarray, 635 nm fluorescence, stem cell growth factors, primary screen (AID 1073). Conditions: higher = more signal.
Neurogenic locus notch homolog protein 2 (Homo sapiens), sequence (Q04721 whole entry, looked up, canonical isoform): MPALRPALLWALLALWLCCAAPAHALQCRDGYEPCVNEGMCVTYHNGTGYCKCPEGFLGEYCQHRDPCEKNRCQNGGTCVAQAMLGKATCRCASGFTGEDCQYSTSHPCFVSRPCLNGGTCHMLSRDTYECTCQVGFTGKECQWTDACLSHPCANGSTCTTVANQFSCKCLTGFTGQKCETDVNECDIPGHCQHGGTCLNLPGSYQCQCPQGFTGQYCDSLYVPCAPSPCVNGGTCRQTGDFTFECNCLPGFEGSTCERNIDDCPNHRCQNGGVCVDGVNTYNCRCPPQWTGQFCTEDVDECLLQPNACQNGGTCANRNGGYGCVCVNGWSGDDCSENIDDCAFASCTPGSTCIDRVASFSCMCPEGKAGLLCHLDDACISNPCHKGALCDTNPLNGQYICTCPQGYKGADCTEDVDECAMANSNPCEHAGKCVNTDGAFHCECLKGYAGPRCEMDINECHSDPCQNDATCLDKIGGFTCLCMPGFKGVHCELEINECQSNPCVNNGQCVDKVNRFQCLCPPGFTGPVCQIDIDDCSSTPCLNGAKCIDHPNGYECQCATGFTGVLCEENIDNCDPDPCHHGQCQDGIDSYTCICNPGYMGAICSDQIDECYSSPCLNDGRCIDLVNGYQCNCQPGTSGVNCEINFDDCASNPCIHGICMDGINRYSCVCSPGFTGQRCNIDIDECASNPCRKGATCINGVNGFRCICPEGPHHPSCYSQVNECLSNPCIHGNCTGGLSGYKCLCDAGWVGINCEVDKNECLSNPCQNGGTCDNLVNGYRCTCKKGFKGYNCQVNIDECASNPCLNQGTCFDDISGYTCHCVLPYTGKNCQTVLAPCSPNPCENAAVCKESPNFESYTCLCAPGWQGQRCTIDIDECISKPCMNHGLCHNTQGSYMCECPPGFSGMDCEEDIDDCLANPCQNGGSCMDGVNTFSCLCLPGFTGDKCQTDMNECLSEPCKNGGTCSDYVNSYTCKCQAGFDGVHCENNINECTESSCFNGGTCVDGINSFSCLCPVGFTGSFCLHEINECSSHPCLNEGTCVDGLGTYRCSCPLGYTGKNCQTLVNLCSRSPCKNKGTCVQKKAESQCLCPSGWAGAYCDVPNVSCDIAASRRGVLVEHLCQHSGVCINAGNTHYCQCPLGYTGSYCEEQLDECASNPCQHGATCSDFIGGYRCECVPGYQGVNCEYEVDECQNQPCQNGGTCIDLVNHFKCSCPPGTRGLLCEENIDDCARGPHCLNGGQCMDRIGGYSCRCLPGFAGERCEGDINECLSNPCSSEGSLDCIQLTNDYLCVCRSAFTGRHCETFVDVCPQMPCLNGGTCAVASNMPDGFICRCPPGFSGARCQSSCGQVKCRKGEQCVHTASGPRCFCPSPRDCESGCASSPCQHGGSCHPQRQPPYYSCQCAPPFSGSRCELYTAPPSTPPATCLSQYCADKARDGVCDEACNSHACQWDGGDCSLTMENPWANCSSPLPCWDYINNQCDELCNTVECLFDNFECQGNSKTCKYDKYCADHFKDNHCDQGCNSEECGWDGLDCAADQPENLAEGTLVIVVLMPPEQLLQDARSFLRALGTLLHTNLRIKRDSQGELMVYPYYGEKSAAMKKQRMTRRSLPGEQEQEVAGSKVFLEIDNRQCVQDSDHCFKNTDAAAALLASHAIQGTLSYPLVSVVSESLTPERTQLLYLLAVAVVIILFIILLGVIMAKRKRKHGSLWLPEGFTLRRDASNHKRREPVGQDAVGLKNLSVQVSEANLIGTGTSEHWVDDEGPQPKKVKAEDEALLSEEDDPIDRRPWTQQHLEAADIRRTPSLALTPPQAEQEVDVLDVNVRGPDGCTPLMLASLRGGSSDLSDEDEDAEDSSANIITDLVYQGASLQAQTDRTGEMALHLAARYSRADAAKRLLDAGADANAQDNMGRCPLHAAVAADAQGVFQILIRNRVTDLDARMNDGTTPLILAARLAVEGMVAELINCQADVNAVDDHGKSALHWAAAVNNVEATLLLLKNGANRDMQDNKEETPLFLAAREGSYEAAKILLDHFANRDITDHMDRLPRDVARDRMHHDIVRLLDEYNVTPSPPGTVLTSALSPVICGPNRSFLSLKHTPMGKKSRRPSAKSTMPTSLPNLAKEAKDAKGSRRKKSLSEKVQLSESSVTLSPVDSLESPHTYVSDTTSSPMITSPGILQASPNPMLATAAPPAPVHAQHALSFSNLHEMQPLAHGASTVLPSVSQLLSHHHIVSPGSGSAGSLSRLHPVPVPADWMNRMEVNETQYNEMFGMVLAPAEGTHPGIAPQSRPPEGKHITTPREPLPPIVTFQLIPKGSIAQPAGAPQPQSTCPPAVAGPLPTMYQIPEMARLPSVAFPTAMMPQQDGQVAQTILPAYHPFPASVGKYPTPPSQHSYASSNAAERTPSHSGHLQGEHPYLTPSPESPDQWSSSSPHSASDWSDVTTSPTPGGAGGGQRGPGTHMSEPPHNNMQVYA
In test [6] the target is Pro-neuregulin-1, membrane-bound isoform (Homo sapiens) (UniProt Q02297). The test can be described thus: small molecules binding neuregulin-1 protein – biochemical, small-molecule microarray, fluorescence 635/667, psychiatric disease protein project, primary screen (AID 1075).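 Note: score combines 667 nm spot fluorescence with signal to noise.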 Conditions: NRG1 binding, 635 nm fluorescence, higher = more signal.
Pro-neuregulin-1, membrane-bound isoform (Homo sapiens), sequence (Q02297 whole entry, looked up, the tested form may be a part, canonical isoform): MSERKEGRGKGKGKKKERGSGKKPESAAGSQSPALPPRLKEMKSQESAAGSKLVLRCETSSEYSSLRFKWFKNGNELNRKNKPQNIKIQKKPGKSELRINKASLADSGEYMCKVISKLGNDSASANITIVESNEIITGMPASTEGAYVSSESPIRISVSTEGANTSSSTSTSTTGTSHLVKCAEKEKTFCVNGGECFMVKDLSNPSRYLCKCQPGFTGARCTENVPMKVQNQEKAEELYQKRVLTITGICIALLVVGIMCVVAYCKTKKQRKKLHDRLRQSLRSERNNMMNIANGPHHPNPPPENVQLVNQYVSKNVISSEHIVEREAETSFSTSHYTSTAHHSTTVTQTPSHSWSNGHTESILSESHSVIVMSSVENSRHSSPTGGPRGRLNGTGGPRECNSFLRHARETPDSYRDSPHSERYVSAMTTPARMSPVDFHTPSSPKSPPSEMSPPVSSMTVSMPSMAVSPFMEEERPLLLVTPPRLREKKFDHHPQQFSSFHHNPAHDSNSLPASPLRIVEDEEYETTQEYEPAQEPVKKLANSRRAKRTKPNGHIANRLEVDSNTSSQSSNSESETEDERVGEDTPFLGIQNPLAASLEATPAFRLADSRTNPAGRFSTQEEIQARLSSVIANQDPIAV
Test [7] relates to Neuregulin-1 EGF-like domain. The test can be described thus: small molecules binding NRG1 EGF domain – biochemical, small-molecule microarray, 635 nm fluorescence, primary screen (AID 1081).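 Note: binding of the protein to compounds printed on small-molecule microarray slides.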 To be noted: higher = more signal.
The nature of test [8]: FRG1 expression reporter modulators in myotubes – cell-based, C2C12 myotubes, firefly/Renilla luciferase, luminescence, FRG1 inhibition for FSHD, primary screen (AID 1084). To be noted: FRG1 promoter luciferase, higher = more signal, called active from +8 up or from −8 down.
Test [9] is described as follows: small molecules captured by biotinylated probe aFST – biochemical, small-molecule microarray, fluorescence 635/667, stem cell growth factor project, primary screen (AID 1086).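 Note: score merges 667 nm fluorescence with signal-to-noise of each printed compound spot.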 To be noted: higher = more signal.
Test [10] in a line: binders of probe aHhip on microarray, primary screen, stem cell growth factor project, biochemical, small-molecule microarray, fluorescence 635/667 (AID 1087).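 Note: score merges spot fluorescence at 667nm with spot signal to noise ratio.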 Conditions: higher = more signal.
Test [11] relates to PRMT1 (protein arginine N-methyltransferase 1). The test can be described thus: small molecules binding arginine methyltransferase PRMT1 – biochemical, small-molecule microarray, 635 nm fluorescence, primary screen (AID 1088).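 Note: binding of Prmt1 protein to compounds spotted on small-molecule microarray slides.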 To be noted: higher = more signal.
A short description of test [12]: growth effects on S. cerevisiae YJM789 – YJM789 clinical isolate, OD600, 24 h, basal, primary screen (AID 1089).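 Note: growth of clinical yeast isolate S. cerevisiae YJM 789 seeded 1000 cells per well; test concentration not given here.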 Conditions: higher = more signal, called active from +8 up or from −8 down.
Test [13] is described as follows: S. pombe growth modifiers, basal conditions – strain 972, OD600, 24 h, no modulator, primary screen (AID 1090).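 Note: basal condition with compound alone and no growth modifier present; test concentration not given here.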 Conditions: S. pombe 972 growth, higher = more signal, called active from +8 up or from −8 down.
Test [14] can be described thus: budding yeast growth modifiers under rapamycin – strain BY4716, OD600, 96 h, primary screen (AID 1091). Note: test concentration not given here. Conditions: S. cerevisiae BY4716 + rapamycin, higher = more signal, called active from +8 up or from −8 down.
Test [15] addresses Torsin-1A-interacting protein 2 (Homo sapiens) (UniProt Q8NFQ8). Description: small molecules binding lysate-expressed LULL1 – cell lysate, human LULL1 lysate, 635/667 nm fluorescence, primary screen (AID 1092).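 Note: probe is lysate of COS7 cells overexpressing human LULL1; score merges per-feature 667 nm fluorescence with signal-to-noise.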 Conditions: small-molecule microarray, hLULL1 lysate binding, 635 nm fluorescence; higher = more signal.
Test [16] is described as follows: optical density change of DRC41 E. coli – strain DRC41, OD650, 24 h, E. coli filamentation project, primary screen (AID 1093).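 Note: MC1000 strain lacking acrAB efflux and sulA so SOS filamentation is blocked; test concentration not given here.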 Conditions: E. coli DRC41 growth, higher = more signal, called active from +8 up or from −8 down.
Test [17] in a line: probe aLefty2 binding to arrayed compounds – biochemical, biotinylated probe, 635/667 nm fluorescence, primary screen (AID 1094).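 Note: score merges spot fluorescence near 667 nm with spot signal-to-noise ratio.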 Conditions: small-molecule microarray, higher = more signal.
For test [18], the system named is Noggin (protein binding on small-molecule microarray). The test can be described thus: small molecules binding Noggin protein – biochemical, 635/667 nm fluorescence, primary screen (AID 1095).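 Note: score merges 667 nm feature fluorescence with signal to noise over triplicate slides.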 To be noted: 635 nm fluorescence, higher = more signal.
For test [19], the target named is Neurogenic locus notch homolog protein 3 (Homo sapiens) (UniProt Q9UM47). The test can be described thus: small molecules binding NOTCH3 protein – biochemical, 635/667 nm fluorescence, primary screen (AID 1096). Conditions: small-molecule microarray, 635 nm fluorescence, higher = more signal.
The nature of test [20]: probe aEGFR binding to arrayed compounds – biochemical, biotinylated probe, 635/667 nm fluorescence, primary screen (AID 1097).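 Note: probe is a biotinylated anti-EGFR antibody binding compounds printed on slides; score combines fluorescence near 667 nm and signal to noise of each spot.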 Conditions: small-molecule microarray, higher = more signal.

Torsin-1A-interacting protein 2 (Homo sapiens), sequence (Q8NFQ8 whole entry, looked up): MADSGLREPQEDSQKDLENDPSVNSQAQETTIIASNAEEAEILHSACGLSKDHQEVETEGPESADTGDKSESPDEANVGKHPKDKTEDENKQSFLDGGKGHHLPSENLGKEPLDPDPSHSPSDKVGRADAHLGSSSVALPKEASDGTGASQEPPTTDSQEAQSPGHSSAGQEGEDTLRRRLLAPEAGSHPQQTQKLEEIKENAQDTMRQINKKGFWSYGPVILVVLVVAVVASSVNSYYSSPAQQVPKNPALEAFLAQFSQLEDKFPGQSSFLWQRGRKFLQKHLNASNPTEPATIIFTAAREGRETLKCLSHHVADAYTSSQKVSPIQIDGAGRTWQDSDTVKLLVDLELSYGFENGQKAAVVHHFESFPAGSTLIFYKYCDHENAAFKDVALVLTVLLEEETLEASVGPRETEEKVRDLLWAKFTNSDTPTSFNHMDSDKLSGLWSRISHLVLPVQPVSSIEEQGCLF

Regarding `COCCOC(=O)N1C(=O)[C@@]2(c3cc(C#CCC(C(=O)OC)C(=O)OC)ccc31)[C@H](c1ccccc1OCCO)N1[C@H](c3ccccc3)[C@H](c3ccccc3)OC(=O)[C@H]1[C@@H]2C(=O)NC[C@H](O)c1ccccc1`, the composite z-score is -0.0494 in test [1]; 0.114 in [2]; -0.117 in test [3]; 0.791 in [4]; 0.961 in [5]; 1.27 in test [6]. For the same molecule, the composite z-score in test [7] was found to be 1.15; in test [9], 0.357; in test [10], 0.152; in test [11], 1.54; in test [15] it was 2.32; in test [17] it was 0.032. The composite z-score in [18] turned out to be 1.62; in [19] it was 1.05; in test [20], 0.379. In addition, the z-score in test [8] was -0.923 (inactive); in test [12] it was 1.78 (inactive); in test [13] it was 2.17 (inactive); in [14], 5.84 (inactive); in [16], -0.036 (inactive).
As for `COCCOC(=O)N1C(=O)[C@@]2(c3ccccc31)[C@H](c1ccc(O)cc1)N1[C@H](c3ccccc3)[C@H](c3ccccc3)OC(=O)[C@H]1[C@@H]2C(=O)Nc1nc2ccccc2s1`, the composite z-score in test [1] was 0.161; in [2], 0.912; in test [3], -0.0441; in [4], 0.175; in test [5] it was 1.16; in [6] it was 1.38. The composite z-score was found to be 1.11 in [7]; 0.5 in [9]; 0.0139 in [10]; 1.31 in test [11]; 1.94 in test [15]; 0.201 in test [17]. Also, the composite z-score in test [18] came out at 0.734; in test [19], 1.09; in test [20], 0.0432. For the same molecule, the z-score in test [8] was -0.929 (inactive); in [12] it was 1.35 (inactive); in [13] it was 0.396 (inactive); in test [14], 1.75 (inactive); in test [16] it was 1.31 (inactive).
In the case of `O=C(c1ccccc1)N1Cc2ccccc2C[C@@]2(COC(c3ccc(OCCCO)cc3)=N2)C1=O`, the composite z-score was -0.0932 in test [1]; 0.711 in test [2]; 0.0292 in [3]; 0.591 in test [4]; 1.03 in test [5]; 0.0612 in test [6]. In addition, the composite z-score in test [7] is 1.25; in [9] it was 0.146; in test [10] it was -0.0296; in [11] it was 1.55; in test [15], 3.39; in test [17], 0.0478. The composite z-score in [18] is 0.779; in test [19], 1.04; in test [20], -0.0439. The z-score in [8] was -0.187 (inactive); in test [12] it was -1.1 (inactive); in test [13] it was -11.1 (active); in test [14], 3.57 (inactive); in test [16] it was 0.0571 (inactive).
As to `C=CCC(OC(C)=O)[C@@H]1[C@@H](N(Cc2ccc(-c3ccccc3)cc2)C(=O)Cc2ccc(OC)cc2)c2cc(OCCCO)ccc2N1C(=O)Cc1ccc2ccccc2c1` (stereo not given in full), the composite z-score is -0.214 in [1]; 0.735 in test [2]; -0.0891 in test [3]; 0.0163 in test [4]; -0.299 in [5]; -0.32 in test [6]. Further, the composite z-score is -0.504 in [7]; 0.0346 in [9]; -0.144 in test [10]; -0.137 in [11]; 1.09 in test [15]; -0.153 in test [17]. The composite z-score in test [18] was -0.688; in [19] it was -0.0042; in test [20] it was -0.177. Further, the z-score in test [8] is -0.952 (inactive); in [12], -0.74 (inactive); in test [13], -0.619 (inactive); in test [14], -0.238 (inactive); in test [16], -0.263 (inactive).
In the case of `CC(=O)NCCCC[C@@H]1NC(=O)[C@@H]2C[C@H](C(=O)NCCCCCNC(=O)CS)[C@H](c3cccc(OCCO)c3)N2C1=O`, the composite z-score was -0.525 in test [1]; -0.047 in test [2]; -0.211 in [3]; 0.37 in test [4]; 0.121 in test [5]; -0.122 in test [6]. The composite z-score in test [7] was 0.709; in [9], -0.195; in test [10] it was -0.212; in [11], 1.18; in test [15] it was -0.0484; in [17], -0.141. Also, the values for the composite z-score in test [18], in test [19] and in test [20] were 1.55, 0.486 and -0.0808, respectively. Also, the z-score in test [8] was 0.618 (inactive); in test [12], -3.39 (inactive); in test [13] it was -0.0277 (inactive); in test [14], -2.5 (inactive); in test [16], 1.16 (inactive).
